Screens: PubChem BioAssay, National Center for Advancing Translational Sciences (NCATS)
TSHR antag: Antagonists of the Thyroid Stimulating Hormone Receptor: HTS campaign | Thyrotropin receptor (Homo sapiens), P16473 | TSHR-expressing cells, TSH-stimulated cAMP HTRF, 2 h; active compounds read low | activity change, negative = inhibition, % at 11.5 µM | 330,000 compounds, 0.2% hits;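 active = activity change below a set negative limit, meaning inhibition stronger than a set level, cut at about -70% in these data; inconclusive = activity change between two set negative limits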
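Antagonism was scored as loss of TSH-driven cAMP in TSHR cells, stimulated with 4nM TSH (EC80) for 2 hours at 37 deg C and detected by homogeneous HTRF competition immunoassay.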
Gal4-VP16 FLuc: VP16 counterscreen qHTS for inhibitors of ROR gamma transcriptional activity; Drosophila S2 Gal4-VP16 UAS-luciferase, luminescence, 20 h; Potency, µM (series often up to 53.6 µM), for inactives: at the highest dose activity, negative = inhibition, usual class: inhibitors; 310,000 compounds, 3.5% hits; AID 2546, 2010;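 also: Gal4-VP16 expression switched on by copper sulfate through the metallothionein promoter; potency is read from the fitted curve at half-maximal effect; nearly all actives have a fitted effect of over 50% in size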
ELG1 DNA repair: qHTS screen for small molecules that inhibit ELG1-dependent DNA repair in human embryonic kidney (HEK293T) cells expressing luciferase-tagged ELG1 | HEK293T ELG1-luciferase reporter, luminescence, 16 h; DNA damage induced by 5-fluorouridine | Potency, µM (highest dose often 46.1 µM), without a hit: at the highest dose activity change, negative = inhibition, usual class: inhibitors | 330,000 compounds, 2.3% hits | AID 504467, 2011; also: potency is read from the fitted curve at half-maximal effect; nearly all actives have a fitted effect of over 55% in size
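Quantitative HTS, concentration-response format. 2,000 cells/well co-treated with 5-fluorouridine and compound, 16 hr in 5% CO2 at 37 °C; ONE-Glo luminescence read after 30 min.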
Coupling enz: qHTS Assay for Inhibitors of Fructose-1,6-bisphosphate Aldolase from Giardia Lamblia: Coupling assay counterscreen; coupling enzyme system counterscreen, AmpLite Red fluorescence; activity change, negative = inhibition, % at 58.2 µM, hits read low; 290,000 compounds, 0.67% hits; in the data active = activity change below about -30%
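Activity here indicates interference with the coupling reaction, not aldolase inhibition. Compounds at 57.5 uM final met coupling enzymes for 10 min at RT; substrate and AmpLite Red detection followed, with a 525/598 nm fluorescence read after 20 min.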
RORgamma inh: qHTS for inhibitors of ROR gamma transcriptional activity; AID 2551, 2010; Potency, µM (top dose mostly 53.6 µM), for inactives: at the highest dose activity change, negative = inhibition, actives largely listed as inhibitors; 310,000 compounds, 5.4% hits; Drosophila S2 Gal4-RORgamma UAS-luciferase reporter, 20 h; Nuclear receptor ROR-gamma (Mus musculus), P51450; also: potency is read from the fitted curve at half-maximal effect; nearly all actives have a fitted effect of over 60% in size
Target sequence (P51450 whole entry, looked up, the tested form may be a part): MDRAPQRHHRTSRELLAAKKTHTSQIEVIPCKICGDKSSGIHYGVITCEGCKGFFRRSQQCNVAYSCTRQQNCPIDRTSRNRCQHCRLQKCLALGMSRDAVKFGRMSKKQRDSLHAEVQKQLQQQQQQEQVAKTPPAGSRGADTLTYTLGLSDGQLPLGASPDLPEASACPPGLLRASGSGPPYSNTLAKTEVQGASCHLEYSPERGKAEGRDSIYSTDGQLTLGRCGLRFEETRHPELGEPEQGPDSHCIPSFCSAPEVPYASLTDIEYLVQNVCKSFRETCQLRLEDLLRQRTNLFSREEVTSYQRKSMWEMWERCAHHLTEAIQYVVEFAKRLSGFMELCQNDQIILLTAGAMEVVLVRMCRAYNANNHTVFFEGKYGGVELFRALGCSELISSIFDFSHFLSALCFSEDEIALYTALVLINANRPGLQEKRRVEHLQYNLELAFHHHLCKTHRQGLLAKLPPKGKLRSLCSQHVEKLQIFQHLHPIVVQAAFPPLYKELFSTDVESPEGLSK
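Read-out: Photinus luciferase luminescence; inhibitors lower reporter signal. Insect Schneider cells with Gal4-ROR gamma fusion under metallothionein promoter, UAS reporter; 700 uM final copper sulfate induction, 20 hr, ambient temperature.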
Active calls of the source: *; ! = not active in a repeat; [ ] = remark or other dose. Only some compounds are listed: those with a hit (about 8% of all), similar ones and a draw of the others. Unless noted, calls follow the shape of the dose curve; as a rule, active = well fitted curve in the direction sought with a large enough effect; inconclusive = small, poorly fitted or top-dose-only effect, or another doubt; inactive = no such curve, though single readings can be large; an effect the other way counts as inactive or inconclusive. % is scaled to controls: 0 for no effect and ±100 for the full control effect.

O=C(COC(=O)c1ccc(O)cc1O)NC1CCCCCC1 was read as TSHR antag -15.3 and ELG1 DNA repair -1.9%.
For COc1ccc(C(=O)OCC(=O)Nc2ccc3c(c2)OCO3)cc1S(=O)(=O)N1CCOCC1 the results were TSHR antag -5.7 and ELG1 DNA repair -2.7%.
For COc1ccc(Cl)cc1NC(=O)c1[nH]nc(OC)c1[N+](=O)[O-] the results were TSHR antag -13.8, Gal4-VP16 FLuc -1.2%[10 µM], ELG1 DNA repair -11.3%, Coupling enz -2.5 and RORgamma inh 3.55µM*.
`O=C(CNC(=S)NC(=O)c1ccc(Cl)cc1)c1ccccc1` gave TSHR antag 20.3, Gal4-VP16 FLuc 12.6µM*, ELG1 DNA repair inconclusive, Coupling enz 1.7 and RORgamma inh 10µM*.
`CCOc1ccc(-c2nnc(NC(=O)C3CCCC3)o2)cc1` gave TSHR antag -10.4, Gal4-VP16 FLuc inconclusive, ELG1 DNA repair inconclusive, Coupling enz -0.7 and RORgamma inh 8.91µM*.
Screening COc1ccccc1Cn1c(CCCO)nc2ccccc21 returned TSHR antag 2.5, Gal4-VP16 FLuc 12.6%, ELG1 DNA repair -17.6%, Coupling enz 7.2 and RORgamma inh -30.8%.
`O=C(CN1CCN(Cc2ccc3c(c2)OCO3)CC1)Nc1cc(S(=O)(=O)N2CCCC2)ccc1Cl` gave TSHR antag -8.2, Gal4-VP16 FLuc -0.4%, ELG1 DNA repair inconclusive, Coupling enz 0.0 and RORgamma inh -0.5%.
`CCCCC1=CC2=CC(=O)C(C)(OC(=O)CC)C(=O)C2=CN1CCCCO` (stereo not given) gave TSHR antag -4.0, Gal4-VP16 FLuc -6.3%, ELG1 DNA repair 12.9%, Coupling enz -35.1*! and RORgamma inh -1.3%.
CC1=CC(C)(C)NC(=S)N1c1ccc2ccccc2c1 was read as TSHR antag -7.6, Gal4-VP16 FLuc 6.31µM*, ELG1 DNA repair -5.7%, Coupling enz 2.4 and RORgamma inh 3.55µM*.
COc1ccc(NC(=O)C(=O)Nc2cccc3ccccc23)c(OC)c1 was read as TSHR antag 6.0, Gal4-VP16 FLuc -9.5%, ELG1 DNA repair 1.7%, Coupling enz -6.5 and RORgamma inh -24.0%.
For CCOc1ccccc1NC(=O)c1ccc2c(c1)C(=O)N(CC)C2=O the results were TSHR antag -9.6, Gal4-VP16 FLuc 6.5%, ELG1 DNA repair 11.1%, Coupling enz 1.8 and RORgamma inh 4.0%.
`COc1ccc(C(=O)NCCN2CCOCC2)c(OC)c1` gave TSHR antag 8.9, Gal4-VP16 FLuc -1.5%, ELG1 DNA repair -19.6%, Coupling enz 1.3 and RORgamma inh 29.2%.
`Cc1ccccc1-n1c(=O)n(Cc2ccccc2)c(=O)c2[nH]cnc21` gave TSHR antag 15.2, Gal4-VP16 FLuc 12.6%, ELG1 DNA repair -0.8%, Coupling enz -1.5 and RORgamma inh 0.282µM*.
`Cc1onc(-c2ccccc2Cl)c1C(=O)NC(=S)NCCc1ccccc1` gave TSHR antag -29.6, Gal4-VP16 FLuc 20µM*, ELG1 DNA repair -2.8%, Coupling enz 0.5 and RORgamma inh 10µM*.
Screening CCOC(=O)C1CCCN(C(=O)c2ccc3nc(-c4ccc(OC)c(OC)c4)c(-c4ccc(OC)c(OC)c4)nc3c2)C1 (stereo not given) returned TSHR antag -0.5, Gal4-VP16 FLuc -4.8%, ELG1 DNA repair 1.83µM* and RORgamma inh -4.7%.
`S=C1NC2(CCCCC2)Cc2ccccc21` gave TSHR antag -2.3, Gal4-VP16 FLuc inconclusive, ELG1 DNA repair -11.7%, Coupling enz 2.9 and RORgamma inh 1.12µM*.
COC(=O)C1=C(C)NC(C)=C(C(=O)OCCNCc2ccccc2)C1c1cccc([N+](=O)[O-])c1 (stereo not given) was read as Gal4-VP16 FLuc -8.2%, Coupling enz -3.2 and RORgamma inh 9.8%.
`NC1(C(=O)O)C[C@H](C(=O)O)[C@H](C(=O)O)C1` (stereo not given in full) gave Gal4-VP16 FLuc -6.2%, Coupling enz 0.3 and RORgamma inh 15.2%.
